Reference: PubChem BioAssay (NCI)
This is part of a sample that, as a whole, favours compounds with a hit. Of some 79,000 tested, about 15% had one in any assay. No stated cut-off is given here; in the data, active means growth inhibition above about 70%; inactive means the rest.

Experiments:
[1] = NCI Yeast Anticancer Drug Screen. Data for the rad50 strain (AID 155);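 further: 0% = growth of vehicle-only cultures of the same strain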; conditions: S. cerevisiae rad50 strain growth inhibition; at 50.0 µM; active compounds read high
Method in brief: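 A DNA repair-deficient yeast mutant serves as the test organism; compound-induced growth inhibition is calculated against vehicle-treated cells.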

[2] = NCI Yeast Anticancer Drug Screen. Data for the mec2-1 strain (AID 157); conditions: S. cerevisiae mec2-1 strain, at 50.0 µM, active compounds read high
Method in brief: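 Yeast mec2-1 mutant treated with compound. Readout: growth inhibition vs vehicle controls.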

[3] = NCI Yeast Anticancer Drug Screen. Data for the sgs1 mgt1 strain (AID 161);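 further: 0% = growth of cultures given vehicle only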; conditions: S. cerevisiae sgs1 mgt1 strain, at 50.0 µM, active compounds read high
Method in brief: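 Test agents were incubated with a DNA-repair-mutant yeast strain. Growth was then read and compared against vehicle-treated controls.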

[4] = NCI Yeast Anticancer Drug Screen. Data for the cln2 rad14 strain (AID 165);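 further: 0% = growth equal to vehicle treated cultures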; conditions: S. cerevisiae cln2 rad14 strain, at 50.0 µM, active compounds read high
Method in brief: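 cln2 rad14 yeast strain; compound exposure; growth inhibition read vs vehicle controls.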

[5] = NCI Yeast Anticancer Drug Screen. Data for the bub3 strain (AID 167); conditions: S. cerevisiae bub3 mutant strain, at 50.0 µM, active compounds read high
Method in brief: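 Inhibition values come from growth of compound-treated mutant yeast normalised to vehicle-treated controls.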

[6] = NCI Yeast Anticancer Drug Screen. Data for the mlh1 rad18 strain (AID 175); conditions: S. cerevisiae mlh1 rad18 strain growth inhibition; at 50.0 µM; active compounds read high
Method in brief: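 Yeast w/ defined DNA-repair lesions; compound exposure; growth vs vehicle controls → % inhibition.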

Measured: growth inhibition

O=C1CCCc2ccc([N+](=O)[O-])cc21
inactive: [1] -3.35% | [2] -54.7% | [3] -17.2% | [4] 18.6% | [5] -11.8% | [6] 23.1%

Cc1n[nH]c(=O)n1-n1cccc1
inactive: [1] -10.1% | [2] -5.35% | [3] -35.5% | [4] 7.1% | [5] -37.2% | [6] 2.55%

O=C1C=C(c2ccccc2)CC1
inactive: [1] -17.8% | [2] 2.55% | [3] -6.05% | [4] 8.4% | [5] 13.1% | [6] 0.95%

CN(C)CCCCCCNCCC#N
inactive: [1] 21.2% | [2] -27.8% | [3] -8.4% | [4] -8.85% | [5] -28.4% | [6] -1.6%

Cn1c(=O)c2[nH]c(=S)n(CC3CCCCC3)c2n(C)c1=O
inactive: [1] -1.95% | [2] -3.55% | [3] -8.4% | [4] -29% | [5] 0.1% | [6] 17.4%

CC(C)NC(=O)C1C2C=CC(CC2)C1C(=O)NC(C)C (stereo not drawn)
inactive: [1] 6.2% | [2] 20.1% | [3] 22.6% | [4] -5.7% | [5] 11.3% | [6] 10.2%

CC(C)(C)N(OC(=O)c1ccc(C#N)cc1)c1ccccc1
inactive: [1] 15.4% | [2] 11.6% | [3] 3.55% | [4] 7.75% | [5] 4.2% | [6] 3.35%

Cc1ccc(CCCC(=O)O)cc1C
inactive: [1] -21.6% | [2] 2.65% | [3] -7.05% | [4] 10.6% | [5] -44.2% | [6] -13.8%

CC(=O)OC1CC2CC1C1C=CCC21 (stereo not drawn)
inactive: [1] 10.3% | [2] 3.75% | [3] 19.8% | [4] 11.3% | [5] 6.5% | [6] 0.65%

COc1ccc(NC(=O)Oc2ccc(C#N)cc2)cc1
inactive: [1] -1.3% | [2] -16.1% | [3] 5.5% | [4] 8.3% | [5] 10.4% | [6] -1.55%

Cc1cc2ccccc2[nH]1
inactive: [1] 33.9% | [2] -15.3% | [3] -3.65% | [4] 3.1% | [5] 2.75% | [6] 10%

O=c1nc(NC2CC2)ccn1C1OC(CO)C(O)C1O (stereo not drawn)
inactive: [1] -3.75% | [2] -4.25% | [3] -1% | [4] -0.25% | [5] 4.35% | [6] -20.9%

Cc1ccc(C(=O)Oc2ccccc2)cc1N=NN(C)C
inactive: [1] -20.7% | [2] -49% | [3] -56.8% | [4] 25.5% | [5] -29.8% | [6] -24.1%

CC(=O)OC1CC[C@@]2(C)C(C1)CC(OC(C)=O)[C@@H]1C2CC(OC(C)=O)[C@]2(C)C(C(C)CC=C(c3ccc(Cl)cc3)c3ccc(Cl)cc3)CCC12 (stereo partly drawn)
inactive: [1] 0.4% | [2] 2.8% | [3] 3.05% | [4] 11.1% | [5] 20.5% | [6] 5%

CCCc1cc(-c2ccc(-c3cc(CCC)c(C=O)[nH]3)s2)[nH]c1C=O
inactive: [1] -19% | [2] -19.6% | [3] -31% | [4] -4.9% | [5] -20.1% | [6] -46.9%

Cc1cc2cc3c(C)cc(=O)oc3c(C)c2o1
inactive: [1] -35.1% | [2] -37.1% | [3] -28.4% | [4] -8.35% | [5] -10.5% | [6] -17.6%

NCCCC(=O)NCCCCCCCCCCNC(=O)CCCN
inactive: [1] 29.3% | [2] 18% | [3] 19% | [4] 15.6% | [5] -4.45% | [6] 24.4%

NC(=O)NC1CCCCCCC1
inactive: [1] 5.95% | [2] -14.9% | [3] 1.05% | [4] -7.45% | [5] 4.75% | [6] 0.3%

COC1=CC(=O)C(CCC(C)=O)=CC1=O
inactive: [1] -41.3% | [2] -29.6% | [3] -9.55% | [4] -16.4% | [5] 15.2% | [6] -4.3%

CN(C)c1nc2nc[nH]c2c(=S)n1C
inactive: [1] 7.45% | [2] 6% | [3] 4.1% | [4] 24.6% | [5] -9.6% | [6] 0.15%

CN(C)c1nnnn1Cc1ccccc1
inactive: [1] -1.35% | [2] -3.8% | [3] -7.25% | [4] -26.3% | [5] 5.65% | [6] 1.8%

CCOC(=O)c1nc(N(C)C)oc(=O)c1C
inactive: [1] 25.1% | [2] 33.1% | [3] 28.1% | [4] -0.7% | [5] 18.6% | [6] 13.6%

Cc1[nH]c(=O)nc(N(CCO)/N=C/c2ccc(Cl)cc2)c1C(=O)Nc1ccc(Cl)cc1
inactive: [1] 6.7% | [2] 38.6% | [3] -18.1% | [4] 12.4% | [5] -13.3% | [6] -36%

C/C(=N\Nc1ccccc1Br)c1cccc(/C(C)=N/Nc2ccccc2Br)n1
inactive: [1] -21.6% | [2] -1.55% | [3] -6.1% | [4] -11.6% | [5] 2.75% | [6] 6.2%

Cn1c(=O)nc(N)n(NC(=O)CCl)c1=O
inactive: [1] 30.6% | [2] 10.3% | [3] 23.6% | [4] 9.9% | [5] -6.6% | [6] 15.4%

Nc1ccc(S(=O)(=O)S(=O)(=O)c2ccc(N)cc2)cc1
inactive: [1] -0.1% | [2] 1.95% | [3] -3.55% | [4] 12.4% | [5] -0.9% | [6] -2.95%

CCN1CCCC(N)C1 (stereo not drawn)
inactive: [1] -26.1% | [2] -23.2% | [3] -34.9% | [4] 11.8% | [5] -41.8% | [6] -27.9%

CCOC(=O)/C(C#N)=C(\C)c1ccc(O)c(OC)c1
inactive: [1] 11.4% | [2] 8.95% | [3] -3.45% | [4] 24.1% | [5] -8.1% | [6] 14.8%

COC(=O)c1ccc(OC(=O)Nc2ccc(C)cc2)cc1
inactive: [1] -7.15% | [2] -9.6% | [3] -8.45% | [4] -9.4% | [5] 13.6% | [6] -6.6%

Cc1cc(=O)[nH]c2c(C)cccc12
inactive: [1] 4% | [2] 28.2% | [3] 11.8% | [4] -4.5% | [5] -0.4% | [6] 16.6%

Nc1ncnc2c1ncn2[C@@H]1C[C@H]1CO
inactive: [1] -39.6% | [2] 10.8% | [3] -23.6% | [4] 12.1% | [5] 20.6% | [6] -23.4%

Cc1nccc2c3ccccc3n(S(=O)(=O)O)c12
inactive: [1] -4.7% | [2] 26.1% | [3] 11.4% | [4] 55% | [5] -5.95% | [6] 9%

O=C(CC1=Nc2nnc(-c3nnc4n3C(=O)C(CC(=O)C3CC3)=N4)n2C1=O)C1CC1
inactive: [1] -10% | [2] 2.95% | [3] -5.25% | [4] -16.6% | [5] -4.8% | [6] -3.8%

OCC1OC(OC2CC3C(OC4OC(CO)C(O)C(O)C4O)CC(O)CC3OC2c2ccc(O)cc2)C(O)C(O)C1O (stereo not drawn)
inactive: [1] 18.1% | [2] 16.2% | [3] 21% | [4] 14.5% | [5] 11.8% | [6] 16.1%

CC(Cl)(CO)CCl (stereo not drawn)
inactive: [1] 5.45% | [2] 9.5% | [3] -2.65% | [4] 4.05% | [5] -6.4% | [6] 2.05%

Nc1cccc2c1C(=O)c1cccc(Nc3ccc4c(c3)C(=O)c3ccccc3C4=O)c1C2=O
inactive: [1] -2.95% | [2] -2.7% | [3] 5.55% | [4] 47.9% | [5] -14.2% | [6] 32.9%

CC(C)c1cccc(C(C)C)c1NC(=O)C(=O)C1SC(=S)NC1=O (stereo not drawn)
inactive: [1] -23.6% | [2] -13.1% | [3] -18.9% | [4] 8.75% | [5] -11.3% | [6] -29.6%

O=C(O)C(Cc1c[nH]c2ccccc12)Nc1ccc([N+](=O)[O-])cc1[N+](=O)[O-] (stereo not drawn)
inactive: [1] -27.7% | [2] -3.95% | [3] 13.8% | [4] -10.7% | [5] 3.6% | [6] 7.55%
